Our source for the composite z-score and z-score values is PubChem BioAssay.

Molecules are shown by their SMILES. Calls of active or inactive are those of the source.

Assay [1] concerns Plasmodium falciparum Sir2 (PF13_0152, Sir2A). Put plainly: Plasmodium falciparum Sir2A binding compounds – biochemical, small-molecule microarray, 635 nm fluorescence, primary screen (AID 1098).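 Further: score merges spot fluorescence intensity with its signal-to-noise ratio.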 The note with it: fluorescence 635 nm, higher = more signal.
Assay [2] can be described thus: probe aDKK1 binding to arrayed compounds – biochemical, biotinylated probe, 635/667 nm fluorescence, primary screen (AID 1099).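 Further: score merges 667nm spot fluorescence with signal to noise across triplicate slides; reference of the scale not given here.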 The note with it: small-molecule microarray, higher = more signal.
Assay [3] is described as follows: probe aCHRDL2 binding to arrayed compounds – biochemical, biotinylated probe, 635/667 nm fluorescence, primary screen (AID 1100). The conditions noted are these: small-molecule microarray, higher = more signal.
A short description of assay [4]: change in splice reporter luminescence, either direction, cell-based, HEK293, spliceosome inhibition project, primary screen (AID 1101).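 Further: HEK293 cells carrying a splicing-competent luciferase reporter gene; test concentration not given here.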 The conditions noted are these: HEK293 splicing luciferase reporter, 24 h, higher = more signal, called active from +8 up or from −8 down.
Assay [5] has as its target Fibroblast growth factor 10 (Homo sapiens) (UniProt O15520). Briefly: compounds binding fibroblast growth factor 10 – biochemical, small-molecule microarray, 635 nm fluorescence, primary screen (AID 1102). The conditions noted are these: FGF10 binding, fluorescence 635 nm, higher = more signal.
The test system of assay [6] is glycogen synthase kinase-3 (GSK3A per assay name; protocol says GSK3B). Briefly: compounds binding glycogen synthase kinase-3 – biochemical, small-molecule microarray, 635 nm fluorescence, GSK3A, primary screen (AID 1103). Further: the record names both GSK3A and GSK3B. The note with it: fluorescence 635 nm, higher = more signal.
Assay [7] concerns the target Epidermal growth factor receptor (Homo sapiens) (UniProt P00533). Briefly: compounds binding epidermal growth factor receptor – biochemical, small-molecule microarray, 635 nm fluorescence, primary screen (AID 1104).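 Further: score merges 667 nm emission intensity with spot signal to noise over triplicate slides.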 The note with it: EGFR binding, higher = more signal.
The target of assay [8] is Follistatin-related protein 3 (Homo sapiens) (UniProt O95633). Briefly: compounds binding follistatin-related protein 3 – biochemical, small-molecule microarray, 635 nm fluorescence, primary screen (AID 1105).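 Further: score merges emission near 667 nm and signal to noise per printed spot across three slides.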 The conditions noted are these: FSTL3 binding, higher = more signal.
For assay [9], the target named is Dickkopf-related protein 1 (Homo sapiens) (UniProt O94907). Briefly: small molecules binding DKK1 protein – biochemical, small-molecule microarray, 635 nm fluorescence scan, primary screen (AID 1106).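 Further: score merges emission near 667 nm with signal to noise over three replicate slides.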 The conditions noted are these: higher = more signal.
Assay [10] deals with Inhibin beta A chain (activin A). Briefly: small molecules binding activin A – biochemical, small-molecule microarray, 635 nm fluorescence scan, primary screen (AID 1107).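 Further: mouse activin A protein probed at 4.33 µg/mL on printed slides; score merges bound-protein fluorescence near 667 nm with spot signal-to-noise.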 The conditions noted are these: INHBA, higher = more signal.

Sequence of Epidermal growth factor receptor (Homo sapiens) (P00533 whole entry, looked up): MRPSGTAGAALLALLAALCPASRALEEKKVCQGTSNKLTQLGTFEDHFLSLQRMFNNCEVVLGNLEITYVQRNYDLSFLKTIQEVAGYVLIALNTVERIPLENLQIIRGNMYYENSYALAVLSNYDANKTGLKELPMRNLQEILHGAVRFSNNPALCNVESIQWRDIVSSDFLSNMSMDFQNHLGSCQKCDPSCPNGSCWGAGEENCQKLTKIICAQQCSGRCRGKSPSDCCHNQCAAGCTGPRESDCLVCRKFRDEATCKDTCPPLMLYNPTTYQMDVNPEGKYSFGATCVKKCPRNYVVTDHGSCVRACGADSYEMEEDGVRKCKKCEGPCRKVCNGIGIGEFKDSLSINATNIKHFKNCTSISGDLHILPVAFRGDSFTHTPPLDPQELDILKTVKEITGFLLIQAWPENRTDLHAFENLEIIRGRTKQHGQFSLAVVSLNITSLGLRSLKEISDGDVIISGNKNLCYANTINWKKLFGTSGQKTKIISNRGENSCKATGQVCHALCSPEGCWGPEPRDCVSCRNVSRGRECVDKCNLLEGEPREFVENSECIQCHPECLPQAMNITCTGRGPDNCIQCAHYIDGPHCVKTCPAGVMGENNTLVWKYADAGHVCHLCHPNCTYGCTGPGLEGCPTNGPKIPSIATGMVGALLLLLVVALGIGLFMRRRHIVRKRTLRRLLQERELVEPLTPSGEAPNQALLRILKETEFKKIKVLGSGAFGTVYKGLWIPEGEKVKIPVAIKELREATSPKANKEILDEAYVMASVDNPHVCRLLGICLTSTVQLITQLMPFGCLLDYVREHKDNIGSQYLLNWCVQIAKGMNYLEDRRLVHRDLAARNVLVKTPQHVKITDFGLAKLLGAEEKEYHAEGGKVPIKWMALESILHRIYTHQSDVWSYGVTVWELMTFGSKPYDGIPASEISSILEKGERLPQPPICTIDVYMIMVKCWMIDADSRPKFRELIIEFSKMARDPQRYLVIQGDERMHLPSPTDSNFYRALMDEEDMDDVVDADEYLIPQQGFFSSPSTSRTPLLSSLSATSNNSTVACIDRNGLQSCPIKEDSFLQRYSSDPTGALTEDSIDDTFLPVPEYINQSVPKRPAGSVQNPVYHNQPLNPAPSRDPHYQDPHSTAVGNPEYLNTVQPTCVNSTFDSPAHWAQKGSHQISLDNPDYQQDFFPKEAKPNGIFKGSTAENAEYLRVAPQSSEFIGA
Sequence of Dickkopf-related protein 1 (Homo sapiens) (O94907 whole entry, looked up): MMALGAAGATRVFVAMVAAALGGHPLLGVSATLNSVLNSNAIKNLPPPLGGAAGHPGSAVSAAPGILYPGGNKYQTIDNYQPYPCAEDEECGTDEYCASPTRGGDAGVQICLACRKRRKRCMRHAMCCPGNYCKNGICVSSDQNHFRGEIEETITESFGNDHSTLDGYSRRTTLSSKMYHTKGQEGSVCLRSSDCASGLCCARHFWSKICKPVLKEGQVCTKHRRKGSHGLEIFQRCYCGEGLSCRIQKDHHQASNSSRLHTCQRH
Sequence of Follistatin-related protein 3 (Homo sapiens) (O95633 whole entry, looked up): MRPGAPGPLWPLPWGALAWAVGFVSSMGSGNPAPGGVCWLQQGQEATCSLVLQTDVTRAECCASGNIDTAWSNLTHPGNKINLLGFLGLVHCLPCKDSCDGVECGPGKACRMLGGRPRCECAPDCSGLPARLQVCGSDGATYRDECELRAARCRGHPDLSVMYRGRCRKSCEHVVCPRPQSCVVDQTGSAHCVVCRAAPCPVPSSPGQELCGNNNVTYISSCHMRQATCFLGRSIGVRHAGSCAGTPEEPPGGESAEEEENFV
Sequence of Fibroblast growth factor 10 (Homo sapiens) (O15520 whole entry, looked up): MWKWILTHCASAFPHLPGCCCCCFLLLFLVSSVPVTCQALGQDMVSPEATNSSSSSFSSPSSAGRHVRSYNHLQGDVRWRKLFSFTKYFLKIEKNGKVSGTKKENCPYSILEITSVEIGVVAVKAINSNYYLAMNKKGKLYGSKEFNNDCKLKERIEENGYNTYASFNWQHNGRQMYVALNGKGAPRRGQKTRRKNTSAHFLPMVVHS

In the case of `COc1ccc(NN2C(C(O)c3cc(C(F)(F)F)cc(C(F)(F)F)c3)C=CC3C(=O)N(C4CCCCC4)C(=O)C32)cc1` (stereo not given), the composite z-score in assay [1] came to 1.12; in [2] it was 1.28; in [3] it was 0.751; in assay [5], 0.37; in [6] it was 0.977; in assay [7], 0.0981. Also, the composite z-score was 0.384 in assay [8], -0.292 in [9] and 0.639 in assay [10]. For the same compound, the z-score in [4] is -1.08 (inactive).

With `O=C1OCCC/C=C\[C@H]2OC34C=CCN(Cc5ccccc5)C(=O)[C@H]3N(CCCCCO)C(=O)[C@@H]4C12` (stereo not given in full), the composite z-score in [1] was 1.21; in assay [2], -0.312; in [3], 0.312; in [5] it was -0.744; in assay [6], -0.823; in assay [7], -1.1. Moreover, the figures for the composite z-score in [8], in assay [9] and in assay [10] were -0.808, -0.663 and 0.933, respectively. Moreover, in [4], the z-score is -0.0325 (inactive).

As for `O=C1N(Cc2ccccc2)c2ccccc2[C@H]2OC(c3ccc(OCCCO)cc3)=N[C@@]12Cc1ccccc1`, the composite z-score was determined as 1.53 in assay [1]; 0.655 in [2]; 0.794 in assay [3]; 1.16 in assay [5]; 1.29 in assay [6]; 0.279 in assay [7]. Also, the composite z-score in [8] was 0.582; in assay [9], 0.194; in assay [10], 0.925. Further, the z-score in assay [4] is -0.385 (inactive).

Consider `COCCOC(=O)N1C(=O)[C@@]2(c3cc(C#CC4=CCCCC4)ccc31)[C@H](c1ccccc1OCCO)N1[C@H](c3ccccc3)[C@H](c3ccccc3)OC(=O)[C@H]1[C@@H]2C(N)=O`, for which the composite z-score was 1.35 in [1]; -0.0668 in assay [2]; -0.144 in assay [3]; 1.29 in assay [5]; 1.31 in assay [6]; 0.766 in [7]. Further, the results for the composite z-score in assay [8], in assay [9] and in assay [10] were 1.2, 0.912 and 0.557, respectively. Also, in assay [4], the z-score is -3.87 (inactive).

For `C=CC[C@]1(C(=O)N(C)C)COC(c2ccc(OCCCO)cc2)=N1`, the composite z-score in [1] is 1.6; in assay [2], 0.98; in [3] it was 1.26; in assay [5], 0.772; in assay [6], 0.248; in assay [7], -0.737. Further, the composite z-score in assay [8] is -0.438; in assay [9], -0.0393; in assay [10], 0.465. Also, in assay [4], the z-score was -0.858 (inactive).

`C#CCN=C(N)N`: the composite z-score in assay [1] is 0.271; in assay [2], 0.0623; in [3], -0.534; in assay [5], 0.528; in [6] it was 0.605; in assay [7], 0.527. Further, the values for the composite z-score in assay [8], in assay [9] and in assay [10] were 0.918, 0.861 and 0.548, respectively. Besides, the z-score in [4] is 0.422 (inactive).

Consider `C=C(C(=O)CC[C@@H](OC(C)=O)c1cccc(OCCO)c1)C(C)C`, for which the composite z-score in [1] was 1.24; in assay [2], -0.136; in assay [3], 0.114; in assay [5] it was 0.0186; in [6], -0.664; in assay [7] it was -0.649. For the same compound, the composite z-score in assay [8] is -0.0718; in [9] it was -0.375; in [10], 1.35. In addition, in assay [4], the z-score was 2.37 (inactive).

Take `NC(=O)N1C(=O)C2C(C1=O)C1C=C(CCCO)C2C(c2ccc(CN3CCCC3)cc2)N1Cc1cccc(OC(F)(F)F)c1` (stereo not given): the composite z-score in [1] was determined as 0.488; in [2] it was 0.084; in assay [3], 0.263; in assay [5] it was 0.374; in [6], 0.686; in assay [7], 0.634. For the same compound, the composite z-score was determined as 0.719 in [8], 0.723 in assay [9] and 1.59 in assay [10]. In assay [4], the z-score is -0.443 (inactive).

With `COc1ccc(C#Cc2ccc3c(c2)[C@]2(C(=O)N3)[C@H](c3ccc(OCCO)cc3)N3[C@H](c4ccccc4)[C@H](c4ccccc4)OC(=O)[C@H]3[C@@H]2C(=O)O)cc1`, the composite z-score in assay [1] stood at 0.955; in [2] it was 0.606; in assay [3], 0.176; in assay [5], 1.42; in assay [6] it was 1.22; in [7], 0.398. For the same compound, the composite z-score turned out to be 1.44 in assay [8], 0.183 in assay [9] and 0.751 in assay [10]. Besides, the z-score in assay [4] was -1.35 (inactive).

Turning to `CO[C@H]1O[C@H](CO)[C@@H](OC(=O)Nc2ccc(C(F)(F)F)cc2)[C@H](OC(=O)Nc2ccccc2-c2ccccc2)[C@@H]1OC(=O)Nc1ccccc1-c1ccccc1`, the composite z-score came out at 1.46 in assay [1]; 1.07 in assay [2]; 0.61 in [3]; 1.04 in assay [5]; 1.29 in assay [6]; 0.35 in [7]. The figures for the composite z-score in assay [8], in [9] and in [10] were 1.37, 0.507 and 0.0026, respectively. The z-score in assay [4] was -0.0628 (inactive).

In the case of `COc1cc2c(cc1O)C(c1ccc(CN3CCCC3)cc1)N(Cc1cccc(OC(F)(F)F)c1)CC2` (stereo not given), the composite z-score in [1] is 1.02; in [2], 0.422; in assay [3], 0.414; in assay [5], 0.15; in [6], 0.213; in assay [7] it was 0.576. For the same compound, the values for the composite z-score in [8], in [9] and in assay [10] were 0.81, 0.36 and 1.44, respectively. The z-score in [4] was -2.59 (inactive).
